Test results taken from the supplement of paper PMC4206461.

tested on: Pseudomonas aeruginosa PA14 dppBCDF deletion mutant; experiment: respiration area under curve with compound as sole nitrogen source, 24 h (OmniLog AUC (arbitrary units)); higher = more respiration / better utilisation as nitrogen source, active = 2000 or more; settings: plate: PM8
Procedure: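 Biolog Phenotype MicroArray plates PM6-PM8: each di/tripeptide is the sole nitrogen source. Tetrazolium reduction was read in the OmniLog every 15 min for 24 h at 37°C and summarised as area under the respiration curve (arbitrary units). Values below 2000 count as no respiration. Strain is the dipeptide ABC transporter deletion mutant.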

| SMILES | respiration area under curve |
| --- | --- |
| N[C@@H](Cc1ccc(O)cc1)C(=O)NCC(=O)NCC(=O)O | 4900 (active) |
